The values that follow come from PubChem BioAssay AID687001 (Broad Institute, 2013).

The target in the assay is Protein S100-A4 (Homo sapiens) (UniProt P26447). As to the kind of experiment: S100A4-myosin IIA binding inhibitor potency, dose response, biochemical, fluorescence polarization, cherry-picked hits (AID 687001).

Results with a measured potency or affinity are listed apart. Calls of active or inactive are those of the source.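 The calls were made as follows: active = signal-lowering compounds whose fitted half-maximal concentration is at or below twice the top tested dose in every run; inconclusive = runs disagree, flat 30 to 70% inhibition, or poor curve fit; inactive = the rest.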

Sequence of Protein S100-A4 (Homo sapiens) (P26447 whole entry, looked up): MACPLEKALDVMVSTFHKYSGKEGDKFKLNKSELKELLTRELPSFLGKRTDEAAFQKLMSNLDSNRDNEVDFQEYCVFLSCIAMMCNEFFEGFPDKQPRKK

For the compound `COc1nnc(-c2ccc(C)c(S(N)(=O)=O)c2)c2ccccc12`, the outcome was inactive.

As for `O=C(c1ccccc1)c1ccc(C(=O)N2CCN(c3ccccc3O)CC2)cc1`, the outcome was inactive.

Consider `Cc1cc(F)ccc1S(=O)(=O)N1CCCOC1CNC(=O)C(=O)NCc1ccc2c(c1)OCO2` (centres undefined), for which the result was inactive.

Regarding `C[C@H]1CN([C@@H](C)CO)S(=O)(=O)c2ccc(C3=CCCCC3)cc2O[C@H]1CN(C)Cc1ccccc1`, the compound was classed as inactive.

On to `COc1ccc(CN(C)C[C@@H]2Oc3ccc(NC(=O)Cc4ccccc4)cc3CC(=O)N([C@@H](C)CO)C[C@H]2C)cc1`, for which the compound was classed as inactive.

For the compound `NC1=NC(=O)C(CC(=O)c2ccc(Cl)cc2)S1` (centres undefined), the outcome was inactive.

Take `Cc1ccc(NC(=O)CCCCCN2C(=O)[C@@H]3Cc4ccccc4CN3C2=O)cc1`: the outcome was inactive.

Take `CCN(CC(=O)Nc1c(F)cccc1F)C(=O)c1ccc(OC)c(S(=O)(=O)NC2CCCC2)c1`: the outcome was inactive.

`C[C@@H]1CN([C@H](C)CO)S(=O)(=O)c2ccc(C3=CCCCC3)cc2O[C@@H]1CN(C)Cc1cncnc1`: the compound was classed as inactive.

Consider `COc1ccccc1C(=O)NC(=O)COC(=O)c1ncc(Cl)c(Cl)c1Cl`, for which the result was inactive.

On to `Cc1oc(-c2ccccc2Cl)nc1CSCC(=O)O`, for which the result was inactive.

As for `COc1cccc(NC(=O)N[C@@H]2C=C[C@@H](CC(=O)N3CCN(C)CC3)O[C@@H]2CO)c1`, the result was inactive.

As to `Cc1ccccc1S(=O)(=O)N1C[C@H](O)COC[C@@H]2O[C@@H](CC(=O)NCc3ccccc3Cl)CC[C@H]21`, the outcome was inactive.

For `CC(C)(C)OC(=O)C[C@H]1C/C=C\C[C@H](CC(=O)N[C@H](CO)Cc2ccccc2)C(=O)N[C@H](Cc2ccccc2)COC1=O`, the result was inactive.

Take `Cc1oc(-c2ccc(Cl)cc2)nc1CS(=O)CC(=O)NCCCN1CCN(Cc2ccccc2)CC1` (centres undefined): the call was inactive.

Regarding `CCC1(c2ccc(F)cc2)NC(=O)N(CC(=O)N2CCc3ccccc3C2)C1=O` (centres undefined), the outcome was inactive.

Consider `COCCCNC(=O)C[C@@H]1C[C@@]2(C(=O)OC)CCCCC=C2N(Cc2ccc3c(c2)OCO3)C1=O`, for which the compound was classed as inactive.

Take `O=C(Nc1ccc(Cl)cc1)N[C@H]1CC[C@H](CCNC(=O)c2ccccc2F)O[C@@H]1CO`: the call was inactive.

Consider `COc1cc(S(=O)(=O)NCc2ccccn2)ccc1Cl`, for which the compound was classed as inactive.

As for `Cc1ccc(F)cc1NC(=O)CN1C(=O)NC(C)(c2ccc3c(c2)OCCO3)C1=O` (centres undefined), the compound was classed as inactive.

As for `O=C(CCN1CCCCC1)N[C@H]1CC[C@H](CCn2cc(-c3ccccc3)nn2)O[C@@H]1CO`, the compound was called inactive.

As for `CCOc1cc(/C=C2\CCCc3c2nc2ccccc2c3C(=O)O)ccc1OC`, the compound was called inactive.

As to `Cc1nonc1NC(=O)CSc1nnc(N)s1`, the compound was called inactive.

For `C[C@@H]1CCCCO[C@@H](CN(C)S(=O)(=O)c2cn(C)cn2)[C@@H](C)CN([C@H](C)CO)C(=O)c2cc(NS(=O)(=O)c3ccc(Cl)cc3)ccc2O1`, the compound was classed as inactive.

Consider `Cc1[nH]c2ccccc2c1CC(=O)Nc1ccc(Nc2cccnc2)c(Br)c1`, for which the result was inactive.

Regarding `CCOc1ccc(N(CC)C(=O)CCS(=O)(=O)c2cccc3nonc23)cc1`, the call was inactive.

For the compound `CCCN1[C@H](C(=O)N2CCCCC2)[C@@H](CO)[C@@H]2Cn3c(ccc(-c4ccccc4F)c3=O)[C@@H]21`, the result was inactive.

On to `O=C(c1ccc(Br)o1)N1CCC(Cc2ccccc2)CC1`, for which the outcome was inactive.

For the compound `O=C(NCCOc1ccccc1)C1CCC(=O)N(CCCN2CCOCC2)C1` (centres undefined), the call was inactive.

Take `C[C@@H]1CN([C@H](C)CO)C(=O)c2cccc(NC(=O)CCCCCC(=O)Nc3ccccc3N)c2O[C@H]1CN(C)S(=O)(=O)c1cccs1`: the outcome was inactive.

Take `COC(=O)c1ccc(NC(=O)C2CCCN2C(=O)Nc2cccc(C(C)=O)c2)cc1` (centres undefined): the compound was classed as inactive.

As to `CCN(C[C@H]1[C@H](c2ccccc2)[C@H](CO)N1C(C)=O)C(=O)c1ccccn1`, the result was inactive.

Take `CCCNC(=O)N1CC(=O)N2[C@H](CO)[C@@H](c3ccc(-c4ccc(F)cc4)cc3)[C@H]2C1`: the outcome was inactive.

Turning to `O=C1O[C@@H](c2ccccc2)C[C@@H](O)C(=O)CCCCc2ccccc21`, the compound was called inactive.
